# D2 PAM-1 – D2 dopamine receptor (human) potentiation. P14416. HEK293 T-REx D2, calcium flux, EC20 dopamine potentiation. potentiation, % at 10 µM. actives 0.34% (n = 340,000). AID 485347;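 active = potentiation over 3 SD above the plate norm, cut at about 30% in these data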; note: 0% is about no effect
# Target sequence (P14416 whole entry, looked up): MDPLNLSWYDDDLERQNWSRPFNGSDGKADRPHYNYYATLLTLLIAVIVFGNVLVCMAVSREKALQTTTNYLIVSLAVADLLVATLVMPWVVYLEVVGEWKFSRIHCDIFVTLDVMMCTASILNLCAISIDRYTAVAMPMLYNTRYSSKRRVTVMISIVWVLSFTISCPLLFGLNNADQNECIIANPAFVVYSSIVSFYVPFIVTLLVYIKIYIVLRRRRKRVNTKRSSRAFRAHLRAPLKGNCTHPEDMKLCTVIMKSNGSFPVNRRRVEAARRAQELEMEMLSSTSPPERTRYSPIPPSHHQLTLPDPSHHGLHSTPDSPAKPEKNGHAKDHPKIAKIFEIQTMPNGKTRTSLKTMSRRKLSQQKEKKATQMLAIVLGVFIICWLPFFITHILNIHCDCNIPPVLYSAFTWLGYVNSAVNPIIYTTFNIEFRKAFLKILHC
#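 Potentiation of an EC20 dopamine calcium response is measured in a force-coupled, tetracycline-inducible Hek293 Trex D2 line. Compound-only kinetic reads over 180 s flag agonists before dopamine addition.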
# D2 antagonist – antagonists of human D2 dopamine receptor | AID 485344 | HEK293 TREx D2 cells, calcium flux, dopamine EC80 | actives 2% (n = 340,000) | inhibition, % at 10 µM; in the data active = inhibition above about 30%; inactive = below that, where a call was filed; note: 0% is about no effect
#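 Overnight-induced (tetracycline, 30 C) HEK293 T-REx cells carrying force-coupled D2 receive a no-wash calcium dye, then compound, then EC80 dopamine at 180 s; signals are read kinetically throughout.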
# D2 PAM-2 – positive allosteric modulators of human D2 dopamine receptor; DiscoveRx D2 beta-arrestin cells, luminescence, 90 min; 100% = 57 uM dopamine signal; AID 624464; potentiation, % (test concentration not listed); actives 0.23% (n = 360,000); P14416; in the data active = potentiation above about 50%; inconclusive = mostly about 30% to 49%
#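 PathHunter D2 cells, attached overnight at 37 deg C, received compound in DMSO plus dopamine at EC20 (50 nM final) for 90 min at 37 deg C. Beta-arrestin recruitment was read as luminescence after 1 h with detection reagent at ambient temperature.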
# D2 ag-1 – activates the human D2 dopamine receptor. activation, % at 2 µM. AID 485358. actives 0.53% (n = 340,000). HEK293 T-REx D2 cells, calcium flux agonist mode;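 active = activation over 3 SD above normal in the single-dose calcium agonist read, cut at about 30% in these data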; note: 0% is about no effect
#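 Agonism scored from kinetic calcium signal (1 read/sec, 180 s) following compound pin transfer, after a 10 s baseline. Cells: HEK293 Trex line expressing inducible D2 receptor coupled to calcium, dye-loaded after overnight culture at 30 C.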
# D2 ag-2 – activates the human D2 dopamine receptor; P14416; DiscoveRx PathHunter D2 beta-arrestin, luminescence, 90 min; 100% = 57 uM dopamine signal; activation, % (no concentration beside the values); actives 0.084% (n = 360,000); AID 624465; in the data active = activation above about 40%; inconclusive = between about 15% and that limit
#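 Agonist mode: compounds alone added to overnight-plated D2 PathHunter cells for 90 min at 37 C, with 57 uM final dopamine (EC100) defining full response. Beta-arrestin recruitment detected by chemiluminescent reagent, read after 1 h at ambient temperature.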
# D3 ag – activates human D3 dopamine receptor beta-arrestin recruitment; shares compounds with D2 ag-1; Potency, µM (series often up to 76.9 µM), inactives show top-dose activation, usual class: activators; actives 4% (n = 2,300); DiscoveRx D3 beta-arrestin cells, luminescence, 90 min;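 note: potency is the fitted concentration of half-maximal effect; 100% = dopamine control response; nearly all actives have a fitted effect of over 70% in size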
# D2 ag-3 – D2 receptor agonism, beta-arrestin counterscreen | DiscoveRx PathHunter D2 beta-arrestin, luminescence, 90 min; response scale: percent relative to full dopamine signal | shares compounds with D2 ag-1 | AID 720507 | Potency, µM (series often up to 76.9 µM), without a hit: at the highest dose activation, usual class: activators | actives 5.9% (n = 2,300); note: potency is the fitted concentration of half-maximal effect; % of control where 0% means no effect; nearly all actives have a fitted effect of over 70% in size
# * hit, by the source's call; u = inconclusive; x = no result given. Rows were chosen to be rich in hits. Some 2.4% of all compounds tested hit in one or more screens of this group. Unless noted, calls come from the whole dose curve; as a rule, active = well fitted activation curve with a large enough effect; inconclusive = small, poorly fitted or top-dose-only effect; inactive = flat fitted curve, though single readings scatter.
SMILES,D2 PAM-1,D2 antagonist,D2 PAM-2,D2 ag-1,D2 ag-2,D3 ag,D2 ag-3
O=C(Nc1cccc([N+](=O)[O-])c1)Nc1cccc([N+](=O)[O-])c1,-1.9,25.4,-9.8,3.3,-9.9,x,x
COc1cccc(C2CC(c3ccccc3Cl)n3nc(N)nc3N2)c1 (stereo not drawn),-17.3,-10.9,9.2,70.6*,-1.3,-14.7%,-2.6%
CC1=C(C(=O)OC2CCCCC2)C(c2cccnc2)n2nnnc2N1 (stereo not drawn),-18.8,-4.1,-2.2,61.0*,-0.2,17.7%,11.0%
Cn1cc(-c2cc3n(n2)CCC(=O)N3CC(=O)O)c2ccccc21,-2.7,x,x,-0.2,x,x,x
CC1=C(C)CC(C(=O)NC2CCCC2)C(C(=O)O)C1 (stereo not drawn),4.7,-3.9,0.1,0.3,-1.5,x,x
O=C(OCn1nnc2ccccc2c1=O)c1ccco1,-6.3,-12.3,-7.4,-0.1,-0.3,x,x
O=C(O)c1ccccc1C(=O)N1CC=C(c2ccccc2)CC1,-17.8,3.7,-29.6,29.1,0.3,-3.1%,5.5%
Cc1cn2c(=O)c(C(=O)N3CCN(c4ccccc4)CC3)cnc2s1,6.1,-12.0,-23.0,0.3,-2.5,-8.5%,-1.9%
COCCn1c(SCC(=O)NCc2ccc3c(c2)OCO3)nnc1-c1c[nH]c2ccccc12,-12.5,-8.9,-1.3,63.9*,-2.6,2.9%,-2.4%
CCOCCCn1c(=S)[nH]c2cc(C(=O)NCCN(CC)CC)ccc2c1=O,-12.5,x,1.5,x,8.5,-7.8%,11.8%
COc1ccc(NC(=O)c2ccc(CN3CCN(c4ccccc4)CC3)cc2)cc1,-37.1,82.4*,10.6,86.4*,u,18.2%,14.1µM*
CC(C)(C)SCCNC(=O)c1ccc(CN2CCc3ccccc3C2)cc1,-18.6,9.9,-13.3,33.7*,0.9,-20.5%,3.1%
COc1ccc(-c2nc3sc(CCNC(=O)C(=O)Nc4c(C)cccc4C)c(C)n3n2)cc1,14.4,x,x,0.8,x,x,x
COc1ccccc1N(C)S(=O)(=O)c1ccc(C(=O)NCC(C)C)cc1,12.6,-12.9,-6.0,-0.2,-0.5,x,x
Cc1ccc(C)c(CN2CCN(c3ncccn3)CC2)c1,-28.0,59.8*,5.4,75.4*,53.2*,0.2%,u
CCCCN(C)C(=O)C1CCN(CCCc2ccccc2)CC1,-1.0,17.7,-23.5,5.9,-1.0,-4.9%,6.0%
COc1ccccc1CNC(=O)C1CCCN(c2nnc(-n3c(C)ccc3C)s2)C1 (stereo not drawn),11.0,x,x,-1.3,x,x,x
Cc1ccc(NC(=O)Cn2nnc(C(=O)NCc3ccc4c(c3)OCO4)c2N)cc1Cl,4.4,x,x,1.5,x,x,x
CCC(=O)NNc1ncnc2c1cnn2C,-1.8,47.6*,-7.9,0.0,-6.1,-6.1%,-6.0%
O=C(NCCN1CCOCC1)c1cccc(Br)c1,x,x,-5.7,x,1.7,x,x
CCCN(CC(=O)Nc1ccc(Cl)cc1Cl)C(=O)/C=C/c1ccco1,-16.9,17.3,-16.9,41.6*,1.0,-3.0%,0.4%
CCCOc1ccc(NC(=O)c2c(-c3ccccc3)noc2C)cc1,-7.3,1.4,0.7,0.1,-6.1,x,x
Cc1ccc(CNC(=O)c2cc3sc(Cl)cc3n2C)cc1,-6.1,x,x,x,x,x,x
COc1ccc(N2CCN(CCCNS(=O)(=O)c3ccc4c(c3)oc(=O)n4C)CC2)cc1,-18.4,29.6,-11.2,18.5,2.1,9.4%,13.7%
Cc1cccc(-n2c(=O)c3c(c4cc(C)ccc4n3C)n(CC(=O)N3CCCC3)c2=O)c1,1.7,x,x,-0.3,x,x,x
SMILES,D2 PAM-1,D2 antagonist,D2 PAM-2,D2 ag-1,D2 ag-2,D3 ag,D2 ag-3
N#Cc1ccc(CSc2nnc(NC(=O)C3CC(=O)N(c4ccc5c(c4)OCCO5)C3)s2)cc1 (stereo not drawn),-1.1,-7.2,-0.1,-0.1,-3.9,x,x
COc1cc2[nH]c(=S)nc(NCc3ccccc3)c2cc1OC,5.3,-3.8,-6.2,-1.1,9.5,x,x
COc1ccc(C2=CC(=O)C[C@H](c3ccc(OC)c(OC)c3)C2)cc1,13.5,2.4,-5.2,0.4,-3.9,9.5%,17.0%
O=C(NCC(c1ccco1)N1CCN(c2ccccc2)CC1)C(=O)NC1CC1 (stereo not drawn),1.2,19.6,u,12.7,13.0,u,u
CC1CCCCN1CCCNC(=O)c1sc2ncccc2c1-n1cccc1 (stereo not drawn),-13.9,x,x,0.2,x,x,x
COc1cccc(CN2CCN(C(=O)CC(C)C)CC2)c1,-9.7,-20.2,11.6,54.9*,3.1,12.1%,8.2%
CCC(CC)c1nnc(NC(=O)c2cc(-c3ccccc3)nc3ccccc23)s1,x,x,-14.1,x,-0.6,-12.4%,-1.6%
Cc1ccc(NC(=O)CCCn2c(=O)oc3ccccc32)c(O)c1,4.4,-10.0,-11.2,-0.2,-0.7,x,x
COC(=O)c1ccc(C(=O)OC)c(NC(=O)c2c(-c3ccccc3)noc2C)c1,10.5,x,x,-2.5,x,x,x
COc1cccc(C(=O)Nc2c3c(nn2-c2ccc(Cl)cc2)CS(=O)(=O)C3)c1OC,9.3,12.1,3.8,0.2,-2.1,x,x
COc1ccc(C#Cc2cnc3c(c2)C(=O)N([C@@H](C)CO)C[C@@H](C)[C@@H](CN(C)CC2CCOCC2)O3)cc1,x,x,0.6,x,-3.0,x,x
CN(C)CC(C)(C)CNC(=O)C1CCN(CCCc2ccccc2)CC1,1.5,31.3*,-0.2,48.0*,u,9.5%,17.5%
CC1=C(C(=O)OCc2ccc(C)cc2)C(c2cccc(F)c2F)CC(=O)N1 (stereo not drawn),3.3,x,x,-1.8,x,x,x
O=C(CNCc1ccco1)Nc1ccc(Oc2ccccc2)cc1,1.8,-7.2,-11.5,-1.1,-0.1,x,x
CC(C)CCNC(=O)c1ccc2c(c1)NC(=O)C(C(C)C)N2 (stereo not drawn),3.2,x,x,x,x,x,x
CCN(CC(=O)Nc1ccc(NC(C)=O)cc1)C(=O)c1ccccc1SCC(=O)N1CCCC1,x,x,3.6,x,2.4,-4.4%,-2.9%
O=c1c2ccccc2[nH]c(=S)n1CCCN1CCN(c2ccccc2F)CC1,-29.1,80.8*,-11.5,71.2*,u,14.2%,26.5%
Cc1sc2c(c1C)c(=O)n(Cc1ccccc1)c(=O)n2CC(=O)Nc1cccc(Cl)c1,-4.7,x,x,1.3,x,x,x
Cc1cccc(N2CCN(C(=O)CCNS(=O)(=O)c3ccc4c(c3)oc(=O)n4C)CC2)c1C,-16.8,-6.7,5.1,44.5*,3.7,10.9%,24.7%
Cn1c2ccccc2c(=O)c2c(=O)n(C3CCCCCC3)c(C3CCCCC3)nc21,-10.1,-5.9,-11.3,40.3*,-3.0,-12.0%,-1.1%

# Assay outcomes from PubChem.
